These results are taken from PubChem BioAssay (NCATS).

Values without a mark were called inactive. Records with an inconclusive call do not appear. The source made the active and inactive calls. The call rests on the fitted dose curve; in most records, active means well fitted curve in the direction sought with a large enough effect; inconclusive means small, poorly fitted or top-dose-only effect, or another doubt; inactive means no such curve, though single readings can be large; an effect the other way counts as inactive or inconclusive.

Experiment [1] is described as follows: Cellular Toxicity (caspase-3) Mesangial (AID 660).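 Further: cells exposed to compound for 16 h before the caspase read.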 The conditions noted are these: mesangial cells, normalized: DMSO 0%, 100 µM tamoxifen 100%; at 91.7 µM (top of the series). A digest of the protocol: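 Human renal glomerular mesangial cells (1000/well) were treated with compounds for 16 h at 37 °C in complete medium, then caspase 3/7 activity was read by Caspase-Glo luminescence. Data were normalized to DMSO and 100 uM tamoxifen; AC50 from Hill fits.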

The nature of experiment [2]: Cellular Toxicity (caspase-3) SK-N-SH (AID 661).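 Further: 0% = DMSO basal and 100% = 10 µM staurosporine.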 A digest of the protocol: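 SK-N-SH human neuroblastoma cells (1500/well) were treated with compounds for 16 hr at 37 °C in complete medium; caspase 3/7 activity was read by Caspase-Glo luminescence. AC50 came from Hill fits of data normalized to DMSO and 10 uM staurosporine.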
Experiment [3] in a line: Cellular Toxicity (caspase-3) H-4-II-E (AID 663).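 Further: cells exposed to compound for 16 hr before readout.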 The following applies: H-4-II-E rat hepatoma, scaled: DMSO 0%, 100 µM tamoxifen 100%; at 92.2 µM (top of the series). A digest of the protocol: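 Apoptosis induction is scored as increased luminescence from caspase 3/7 substrate cleavage in rat hepatoma H-4-II-E cells exposed to compound for 16 hr. Activity is scaled between DMSO and 100 uM tamoxifen.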

The nature of experiment [4]: Cellular Toxicity (caspase-3) Hek293 (AID 664).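 Further: cells exposed to compound for 16 h at 37 °C before readout.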 The following applies: HEK293 caspase-3 activation, DMSO = 0%, 100 µM tamoxifen = 100%; at 92.2 µM (top of the series). In outline:
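HEK293 cells were exposed to compounds in complete medium for 16 hr at 37 °C, then caspase-3/7 activity was read by Caspase-Glo 3/7 luminescence after 20 min at room temperature. Data normalized to DMSO and 100 uM tamoxifen; AC50 from Hill fits.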

Experiment [5] in a line: Cellular Toxicity (caspase-3) N2a (AID 665).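 Further: compound exposure lasted 16 h at 37 °C before readout.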 In outline: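 Mouse N2a neuroblastoma cells (1500/well) were treated with compounds for 16 h at 37 °C, then caspase-3/7 activity was read by Caspase-Glo luminescence after 1 h at room temperature. Data were normalized to DMSO and 10 uM staurosporine; AC50 from Hill fits.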
A short description of experiment [6]: Cellular Toxicity (caspase-3) Renal Proximal Tubule (AID 667).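 Further: cells exposed to compound for 16 hours at 37 °C before detection; 0% = DMSO basal and 100% = 10 µM staurosporine.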 The following applies: Potency: caspase-3 activation. In outline: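 In qHTS format, rat primary proximal tubule cells seeded at 1000 per well are exposed to compounds for 16 hours at 37 °C. An increase in Caspase-Glo 3/7 luminescence indicates caspase activation.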
Experiment [7] has as its target Cytochrome P450 3A4 (Homo sapiens) (UniProt P08684). The experiment in a line: qHTS Assay for Inhibitors and Substrates of Cytochrome P450 3A4 (AID 884). Further: nearly all actives have a fitted effect of over 50% in size. Further: potency means the concentration at half of the fitted maximal effect. A digest of the protocol:
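20 nM human CYP3A4 with 25 uM Luciferin-PPXE (at KM) in 200 mM KPO4, preincubated 10 min with compound; NADPH regeneration started a 60 min RT reaction. Luciferin detected by luminescence, normalized to 57 uM ketoconazole as full inhibition.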
For orientation: Quantitative high-throughput screening tests each substance at several concentrations.

Experiment [8] has the same target. The experiment in a line: qHTS Assay for Activators of Cytochrome P450 3A4 (AID 885). Further: nearly all actives have a fitted effect of over 65% in size. A digest of the protocol: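 Steps: enzyme/substrate mix dispensed; compound added, 10 min RT; NADPH regeneration solution added, 60 min RT; luciferin detection buffer stops reaction; 20 min later luminescence measured.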
Experiment [9] in a line: Cell Viability - LYMP2-001 (AID 921).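 Further: 0% = DMSO only and full inhibition = tetraoctylammonium bromide control wells; nearly all actives have a fitted effect of over 70% in size.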 In outline:
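qHTS, 1536-well; lymphoblastoid cells, 24 hr compound, 37 C; ATP by CellTiter-Glo, 30 min RT; luminescence; Hill-fit AC50.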

The nature of experiment [10]: MultiTox-Fluor Cytotoxicity Assay - LYMP1-001 - Dead Cells (AID 946). A digest of the protocol:
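Seed 2500 LYMP1-001 cells/well, incubate 5 hr at 37 C; add compound, 16 hr at 37 C; add MultiTox-Fluor reagent, 60 min RT; read dead-cell fluorescence Ex/Em=485/520. Normalize to DMSO and 15 uM tetraoctylammonium bromide.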

The nature of experiment [11]: MultiTox-Fluor Cytotoxicity Assay - LYMP1-001 - Live Cells (AID 947).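 Further: 0% = DMSO only and full inhibition = tetraoctylammonium bromide control.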
Experiment [12] is described as follows: Cell Viability - LYMP1-002 - Assay at 16 hr (AID 948).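 Further: 0% = DMSO alone and full effect = 92 µM tetraoctylammonium bromide.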 A digest of the protocol:
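Acute cytotoxicity is scored as a concentration-dependent fall in intracellular ATP in a human lymphoblastoid line (LYMP1-002) after 16 hr compound exposure at 37 C, measured by luciferase luminescence.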

Experiment [13] can be described thus: MultiTox-Fluor Cytotoxicity Assay - LYMP1-002 - Live Cells (AID 955). Further: on the % scale 0 is the no-effect control and ±100 the full control effect. A digest of the protocol: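 Human lymphoblastoid LYMP1-002 cells, 2500/well in complete medium, rested 5 hr at 37 C, then exposed to compounds for 16 hr at 37 C. Live-cell protease cleavage of GF-AFC read by fluorescence (Ex/Em 405/510) after 60 min at room temperature; AC50 from Hill fits.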

A short description of experiment [14]: MultiTox-Fluor Cytotoxicity Assay - LYMP1-002 - Dead Cells (AID 960). Further: nearly all actives have a fitted effect of over 60% in size. A digest of the protocol:
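Human lymphoblastoid cells (LYMP1-002), 2500/well in complete medium, were exposed to compounds for 16 hr at 37 C. Dead-cell protease activity was read as bis-AAF-R110 fluorescence (Ex/Em 485/520), normalized to DMSO and 15 uM tetraoctylammonium bromide; AC50 from Hill fits.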

Experiment [15] is described as follows: MultiTox-Fluor Cytotoxicity Assay - LYMP1-003 - Dead Cells (AID 961). Further: nearly all actives have a fitted effect of over 70% in size. In outline:
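LYMP1-003 lymphoblastoid, 2500 cells/well, 5 hr settle then 16 hr cpd at 37 C; MultiTox-Fluor reagent 60 min RT; Ex/Em 485/520 dead-cell signal; norm. DMSO = 0%, 15 uM tetraoctylammonium bromide = 100%; Hill AC50.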

Experiment [16] can be described thus: Cell Viability - LYMP1-003 - Assay at 24 hr (AID 963).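 Further: plate controls were DMSO only for no effect and tetraoctylammonium bromide positive control for full effect.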 In outline:
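Human lymphoblastoid LYMP1-003 cells (2500/well) were rested 5 hr at 37 C, then exposed to compounds in complete medium for 24 hr at 37 C. Cellular ATP was quantified by CellTiter-Glo luminescence, and AC50 values came from Hill fits of concentration-response data.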

The nature of experiment [17]: Cell Viability - LYMP1-003 - Assay at 40 hr (AID 964). Further: on the % scale 0 is the no-effect control and ±100 the full control effect; nearly all actives have a fitted effect of over 60% in size. A digest of the protocol:
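Human lymphoblastoid LYMP1-003 cells, 2500/well in complete medium, rested 5 hr at 37 C, then exposed to compounds for 40 hr at 37 C. Viability read as intracellular ATP by CellTiter-Glo luminescence; AC50 from Hill fits of concentration-response data.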

A short description of experiment [18]: Cell Viability - LYMP2-003 (AID 965).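 Further: cells exposed to compounds for 24 h before reading; 0% = DMSO only and full effect = 92 µM tetraoctylammonium bromide; nearly all actives have a fitted effect of over 50% in size.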 In outline: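 Acute cytotoxicity is scored as a concentration-dependent drop in intracellular ATP, measured by luciferase luminescence in human lymphoblastoid cells treated for 24 hours at 37 C. AC50 values derive from Hill-equation modelling.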
The nature of experiment [19]: MultiTox-Fluor Cytotoxicity Assay - LYMP1-003 - Live Cells (AID 962).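 Further: 0% = DMSO only and full loss = 92 µM tetraoctylammonium bromide; cytotoxic hits lower the live-cell protease signal.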 In outline:
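LYMP1-003 human lymphoblastoid cells (2500/well) in complete medium were preincubated 5 hr at 37 C, then exposed to compounds for 16 hr at 37 C. Live-cell protease cleavage of GF-AFC read by fluorescence (Ex/Em 405/510); AC50 from Hill fits.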

Cytochrome P450 3A4 (Homo sapiens), sequence (P08684 whole entry, looked up): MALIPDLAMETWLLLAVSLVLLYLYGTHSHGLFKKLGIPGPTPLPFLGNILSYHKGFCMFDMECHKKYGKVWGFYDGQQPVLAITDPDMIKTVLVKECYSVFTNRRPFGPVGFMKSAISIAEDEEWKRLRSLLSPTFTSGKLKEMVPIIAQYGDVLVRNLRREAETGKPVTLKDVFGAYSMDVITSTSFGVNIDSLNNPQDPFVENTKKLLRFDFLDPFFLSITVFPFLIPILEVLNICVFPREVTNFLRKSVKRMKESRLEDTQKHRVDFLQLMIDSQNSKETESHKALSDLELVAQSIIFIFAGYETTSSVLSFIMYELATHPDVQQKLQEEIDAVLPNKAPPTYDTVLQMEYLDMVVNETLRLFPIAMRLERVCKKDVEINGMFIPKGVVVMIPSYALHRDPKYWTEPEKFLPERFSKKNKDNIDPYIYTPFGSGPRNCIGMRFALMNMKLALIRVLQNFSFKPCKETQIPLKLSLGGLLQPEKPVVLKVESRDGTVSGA

`O=C1NC(=O)c2cc([N+](=O)[O-])ccc21`: the caspase-3 activation is -0.781% in experiment [1], -0.832% in experiment [3] and -0.133% in [4]. Also, the compound was classed as inactive in experiment [2], in [5], in experiment [8], in experiment [10], in experiment [11] and in experiment [12]. The compound was classed as inactive in experiment [13] and in experiment [14]. Also, the Potency entry in experiment [6], in [9], in experiment [15], in experiment [16], in experiment [17] and in experiment [18] was “inactive” in each case. In experiment [7], the Potency was 15.8 µM (active).

Consider `CC(=O)c1ccc([N+](=O)[O-])cc1`, for which the caspase-3 activation in [1] was -0.175%; in experiment [3], 0.949%; in experiment [4] it was -0.704%. For the same compound, the call in [2], in experiment [5], in experiment [10], in experiment [11], in experiment [13] and in experiment [14] was inactive. Also, the Potency entry in experiment [6], in experiment [7], in [9], in experiment [15], in [19] and in experiment [17] was “inactive” throughout. In addition, in experiment [18], the Potency result was “inactive”.

For `ClC/C=C/CCl`, the caspase-3 activation in [1] was 0.143%; in experiment [3], 3.85%; in experiment [4], 1.61%. Moreover, the outcome in [2], in [5], in [10], in experiment [11], in [12] and in [13] was inactive. Moreover, in [14], the result was inactive. Besides, the Potency entry in experiment [6], in experiment [7], in experiment [15], in experiment [17] and in [18] was “inactive” each time.

Consider `C[C@@H]1CC2(OC[C@]3(C)O[C@H]23)O[C@H]2C[C@@]3(C)[C@@H]4CC[C@H]5C(C)(C)C(O[C@@H]6OC[C@@H](O)[C@H](O)[C@H]6O)CC[C@@]56C[C@@]46CC[C@]3(C)[C@@H]12` (stereo partly drawn), for which the caspase-3 activation in [1] was 2.15%; in [3], 2.6%; in [4], 3.04%. Besides, the call in [2], in experiment [5], in experiment [10], in [11], in [12] and in experiment [13] was inactive. Also, the call in experiment [14] was inactive. The Potency result in [6], in [7], in experiment [9], in experiment [15], in experiment [19] and in experiment [16] was “inactive” each time. Moreover, the Potency result in experiment [17] and in [18] was “inactive” each time.

As to `Nc1c(Cl)cc(Cl)cc1Cl`, the figures for the caspase-3 activation in experiment [1], in experiment [3] and in experiment [4] were 0.75%, 2.86% and -0.377%, respectively. Also, the outcome in [2], in experiment [5], in [10], in [11], in [12] and in [13] was inactive. The outcome in [14] was inactive. Also, the Potency result in experiment [6], in experiment [7], in experiment [9], in [15], in experiment [19] and in experiment [16] was “inactive” each time. The Potency result in [17] and in experiment [18] was “inactive” throughout.

As to `CC(=O)c1cc(C)oc1C`, the caspase-3 activation in [1] is 0.543%; in [3], -0.25%; in [4], 0.799%. The outcome in experiment [2], in experiment [5], in [10], in experiment [11], in [13] and in experiment [14] was inactive. Also, the Potency result in experiment [6], in [7], in experiment [9], in experiment [15], in [16] and in experiment [17] was “inactive” throughout. Moreover, the Potency result in experiment [18] is “inactive”.

Regarding `CCCCOCCOCCOCCCC`, the caspase-3 activation is -0.157% in experiment [1], -0.168% in experiment [3] and -0.809% in experiment [4]. The compound was classed as inactive in [2], in [5], in [10], in experiment [11], in experiment [12] and in experiment [14]. Further, the Potency result in [6], in experiment [7], in experiment [9], in experiment [15], in experiment [19] and in [16] was “inactive” throughout. Moreover, the Potency result in [17] and in [18] was “inactive” each time.
